The nature of assay [1]: qHTS assay to identify small molecule agonists of the sonic hedgehog signaling (Shh) pathway (AID 1259368; calls by dose curve; further: nearly all actives have a fitted effect of over 15% in size; further: potency means the concentration at half of the fitted maximal effect;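 on activity change: NIH/3T3-derived 3T3Gli1-Luc cells carrying a stable Gli1-driven firefly luciferase reporter; series mostly up to about 92 µM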). The method, boiled down: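 Hedgehog pathway agonism scored by increased firefly luciferase luminescence in 3T3Gli1-Luc cells treated 24 hr at 37 C; detection used a 30 min room-temperature reagent incubation.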
A short description of assay [2]: qHTS assay to identify small molecule antagonists of the sonic hedgehog signaling (Shh) pathway (AID 1259369; calls by dose curve; further: nearly all actives have a fitted effect of over 45% in size; further: potency means the concentration at half of the fitted maximal effect). The method in brief:
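NIH/3T3 stable Gli1-Luc clone, 2,000 cells/well, 4hr settle; cpd + conditioned medium 24hr; Luc reagent 30min RT; luminescence.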
For orientation: Quantitative high-throughput screening tests each substance at several concentrations.

Assay [3] in a line: qHTS assay to identify small molecule agonists of the androgen receptor (AR) signaling pathway in the presence of an antagonist - cell viability counter screen (AID 1259379). Further: nearly all actives have a fitted effect of over 25% in size. Further: potency means the concentration at half of the fitted maximal effect.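 On activity change, negative = cytotoxicity: MDA-kb2 human breast cancer cells carrying an MMTV luciferase reporter; series mostly up to about 92 µM.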 The method in brief: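 MDA-kb2 viability measured by CellTiter-Fluor fluorescence in the same wells as the luciferase signal; nilutamide 3.0uM final; 15-point compound titration; 16 hr at 37C.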
Assay [4] in a line: qHTS assay to identify small molecule agonists of the estrogen receptor beta (ER-beta) signaling pathway - cell viability counter screen (AID 1259380). Further: nearly all actives have a fitted effect of over 30% in size. Further: potency means the concentration at half of the fitted maximal effect. The method in brief: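 Measured: luminescence from CellTiter-Glo after 30 min at room temperature, added to wells already read for the LiveBLAzer FRET reporter (2 hr substrate); ER-beta-UAS-bla HEK293T cells had 16 hr compound treatment at 37C, 5% CO2.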

The nature of assay [5]: qHTS assay to identify small molecule antagonists of the estrogen receptor beta (ER-beta) signaling pathway - cell viability counter screen (AID 1259382). Further: nearly all actives have a fitted effect of over 55% in size. Further: potency means the concentration at half of the fitted maximal effect. On activity change, negative = cytotoxicity: series mostly up to about 92 µM. The method, boiled down:
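Readout: luminescence, CellTiter-Glo, same wells as bla assay. System: ER-beta-UAS-bla GripTite HEK293T, 2% charcoal-stripped FBS. Exposure: compounds plus 1nM 17-beta-estradiol, 16 hr, 37C.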

For assay [6], the target named is Estrogen receptor (Homo sapiens) (UniProt P03372). Put plainly: qHTS assay to identify small molecule agonists of the estrogen receptor alpha (ER-alpha) signaling pathway in the presence of an antagonist (AID 1259383; calls by dose curve; further: nearly all actives have a fitted effect of over 15% in size; further: potency means the concentration at half of the fitted maximal effect; on activation: top concentration of the series differs between compounds). The method in brief: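 Quantitative HTS confirmation: compounds titrated at 15 concentrations onto estrogen-deprived VM7Luc4E2 cells carrying a four-ERE luciferase construct, with ICI-182,780 present at 10.0nM final. Signal is luminescence after 22hr exposure.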
Sequence of Estrogen receptor (Homo sapiens) (P03372 whole entry, looked up): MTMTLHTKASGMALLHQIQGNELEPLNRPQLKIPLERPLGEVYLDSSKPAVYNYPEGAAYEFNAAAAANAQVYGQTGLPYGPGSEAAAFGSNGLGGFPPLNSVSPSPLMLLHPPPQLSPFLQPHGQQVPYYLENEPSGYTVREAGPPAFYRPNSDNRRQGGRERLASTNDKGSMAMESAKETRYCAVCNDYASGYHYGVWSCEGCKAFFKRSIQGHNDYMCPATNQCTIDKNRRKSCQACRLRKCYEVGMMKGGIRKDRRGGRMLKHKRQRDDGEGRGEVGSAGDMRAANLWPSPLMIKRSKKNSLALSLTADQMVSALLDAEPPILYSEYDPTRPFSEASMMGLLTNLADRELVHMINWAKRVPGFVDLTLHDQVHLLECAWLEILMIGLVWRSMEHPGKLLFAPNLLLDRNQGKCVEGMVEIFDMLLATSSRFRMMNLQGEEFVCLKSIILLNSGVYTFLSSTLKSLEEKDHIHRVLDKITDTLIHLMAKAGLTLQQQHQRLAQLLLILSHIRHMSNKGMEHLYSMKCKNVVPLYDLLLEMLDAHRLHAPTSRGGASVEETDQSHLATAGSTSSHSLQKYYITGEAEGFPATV

Assay [7] in a line: qHTS assay to identify small molecule agonists or antagonists of the thyroid stimulating hormone receptor (TSHR) signaling pathway - wild type cell line counter screen (AID 1259384; calls by dose curve). The method, boiled down:
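Wild-type HEK293 cells were plated 18 h at 37 C/5% CO2, pin-dosed with compound plus Ro20-1724 medium, held 30 min at room temperature, then given cAMP-d2 and anti-cAMP-cryptate; fluorescence was read after 1 h. Fifteen concentrations, triplicate.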

The target of assay [8] is Thyrotropin receptor (Homo sapiens) (UniProt P16473). The assay is described as follows: qHTS assay to identify small molecule antagonists of the thyroid stimulating hormone receptor (TSHR) signaling pathway (AID 1259385; calls by dose curve; further: nearly all actives have a fitted effect of over 20% in size). The method in brief:
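TSHR-HEK293 cells were plated and held 18 h at 37C/5% CO2, then given compound plus Ro20-1724 and stimulated with TSH at 1.5 ng/mL final. After 30 min at room temperature, cAMP was detected with cAMP-d2/anti-cAMP-cryptate (1 h) by fluorescence.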

The nature of assay [9]: qHTS assay to identify small molecule agonists of the estrogen receptor alpha (ER-alpha) signaling pathway in the presence of an antagonist - cell viability counter screen (AID 1259386).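 Further: cells exposed to compounds for 22 h at 37 °C before the viability read; nearly all actives have a fitted effect of over 30% in size.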 Further: potency means the concentration at half of the fitted maximal effect. On activity change, negative = cytotoxicity: series mostly up to about 92 µM. The method, boiled down:
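The test measures whether compounds kill ER-alpha reporter cells (VM7Luc4E2) under antagonist co-treatment (ICI-182,780, 10.0nM). Fluorescence from CellTiter-Fluor is read after a 22hr exposure.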

Assay [10] deals with Progesterone receptor (Homo sapiens) (UniProt P06401). The assay is described as follows: qHTS assay to identify small molecule agonists of the progesterone receptor (PR) signaling pathway (AID 1346784; calls by dose curve; further: nearly all actives have a fitted effect of over 30% in size). The method, boiled down:
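PR-UAS-bla HEK 293T cells (beta-lactamase reporter under UAS) in 2% charcoal-stripped FBS, dosed with 23 nL compound after 6 hr, incubated 16hr at 37C. LiveBLAzer B/G FRET substrate added, fluorescence read after 2 hours.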

A short description of assay [11]: qHTS assay to identify small molecule agonists of the progesterone receptor (PR) signaling pathway - cell viability counter screen (AID 1346799; calls by dose curve; further: nearly all actives have a fitted effect of over 45% in size; further: potency means the concentration at half of the fitted maximal effect). The method in brief: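 Counter screen in the PR-UAS-bla HEK293T wells (2% charcoal-stripped FBS, 16 h compound exposure at 37 C) after the bla read. CellTiter-Glo added, 30 min at room temperature, luminescence read as cell viability.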

A short description of assay [12]: qHTS assay to identify small molecule antagonists of the TGF-beta/Smad signaling pathway - cell viability counter screen (AID 1346824). Further: nearly all actives have a fitted effect of over 50% in size. The method, boiled down: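 SBE-bla HEK 293T cells were plated overnight at 37 C, then given compounds in DMSO plus TGF-beta1 (added as 0.25 ng/mL solution) for 5 hr. After the bla read, CellTiter-Glo was added to the same wells and luminescence read after 30 min at room temperature.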

Assay [13] can be described thus: qHTS assay to identify small molecule agonists of the TGF-beta/Smad signaling pathway - cell viability counter screen (AID 1346829). Further: top concentration of the series differs between compounds; nearly all actives have a fitted effect of over 45% in size. The method, boiled down: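 After overnight seating at 37 C and 5% CO2, reporter cells got compounds for 5 hr and FRET substrate for 2 hr; cell viability then came from CellTiter-Glo luminescence.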
Assay [14] is described as follows: qHTS assay to identify small molecule agonists of the TGF-beta/Smad signaling pathway (AID 1346859; active means well fitted activation curve with a large enough effect in the signal ratio in the repeat runs, not every such curve was filed as active; the % refers to the signal ratio; further: series mostly up to about 77 µM). The method, boiled down: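 SBE-bla HEK293T cells plated overnight, then compound exposure for 5 h at 37 C. Beta-lactamase reporter read with LiveBLAzer B/G FRET substrate after 2 h at room temperature, fluorescence at 405 nm excitation, 460/530 nm emission.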
The target of assay [15] is Thyrotropin-releasing hormone receptor (Homo sapiens) (UniProt P34981). Put plainly: qHTS assay to identify small molecule antagonists of the thyrotropin-releasing hormone receptor (TRHR) signaling pathway (AID 1346877; active means well fitted inhibition curve with a large enough effect in the repeat runs, not every such curve was filed as active; further: series mostly up to about 51 µM). The method in brief:
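Overnight-plated (18 h, 37 °C) HEK293 cells expressing TRHR were dye-loaded 2 h, treated with compound, then stimulated with TRH at 1 nM final. Fluorescence intensity was captured every second for 3 min.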

The target in assay [16] is Progesterone receptor (Homo sapiens) (UniProt P06401). Put plainly: qHTS assay to identify small molecule antagonists of the progesterone receptor (PR) signaling pathway (AID 1346795; active means well fitted inhibition curve with a large enough effect in the signal ratio in the repeat runs, not every such curve was filed as active; the % refers to the signal ratio; further: potency means the concentration at half of the fitted maximal effect). The method, boiled down: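 PR-UAS-bla HEK293T cells with beta-lactamase reporter under UAS control, in 2% charcoal-stripped FBS, treated with compounds plus 1 nM promegestone (R5020, final) for 16 hr at 37C. Read-out: FRET beta-lactamase substrate fluorescence after 2 hr at room temperature.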
Sequence of Progesterone receptor (Homo sapiens) (P06401 whole entry, looked up): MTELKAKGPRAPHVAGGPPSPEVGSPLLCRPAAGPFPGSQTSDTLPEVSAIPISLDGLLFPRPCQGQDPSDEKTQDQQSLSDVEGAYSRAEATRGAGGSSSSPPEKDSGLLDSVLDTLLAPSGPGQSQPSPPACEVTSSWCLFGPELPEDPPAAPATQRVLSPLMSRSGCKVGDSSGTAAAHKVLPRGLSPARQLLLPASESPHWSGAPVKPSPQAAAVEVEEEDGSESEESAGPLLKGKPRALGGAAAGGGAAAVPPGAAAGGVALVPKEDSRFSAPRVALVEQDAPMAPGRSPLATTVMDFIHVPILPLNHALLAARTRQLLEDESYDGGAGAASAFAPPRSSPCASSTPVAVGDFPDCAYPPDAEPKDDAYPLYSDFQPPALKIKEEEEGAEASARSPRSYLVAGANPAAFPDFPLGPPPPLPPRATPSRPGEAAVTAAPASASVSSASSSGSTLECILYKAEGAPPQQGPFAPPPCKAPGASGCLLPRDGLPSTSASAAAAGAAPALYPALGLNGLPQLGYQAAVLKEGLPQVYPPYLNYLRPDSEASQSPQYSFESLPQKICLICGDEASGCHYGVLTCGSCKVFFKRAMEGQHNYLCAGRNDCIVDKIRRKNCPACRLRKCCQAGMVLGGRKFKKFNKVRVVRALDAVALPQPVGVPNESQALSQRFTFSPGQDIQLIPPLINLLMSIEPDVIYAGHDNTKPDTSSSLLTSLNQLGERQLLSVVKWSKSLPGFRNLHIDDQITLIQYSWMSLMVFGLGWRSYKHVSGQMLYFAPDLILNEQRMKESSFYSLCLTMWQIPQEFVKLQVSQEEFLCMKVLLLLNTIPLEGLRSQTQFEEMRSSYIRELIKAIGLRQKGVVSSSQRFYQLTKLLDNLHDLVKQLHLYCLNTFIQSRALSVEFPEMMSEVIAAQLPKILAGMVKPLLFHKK

A short description of assay [17]: qHTS assay to identify small molecule antagonists of the progesterone receptor (PR) signaling pathway - cell viability counter screen (AID 1346798). Further: nearly all actives have a fitted effect of over 50% in size. Further: potency means the concentration at half of the fitted maximal effect. On activity change, negative = cytotoxicity: series mostly up to about 92 µM. The method, boiled down: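 PR-UAS-bla HEK293T cells, 3,000/well in 2% charcoal-stripped FBS medium, dosed with compounds plus R5020 agonist and incubated 16 h at 37C. Viability then measured in the same wells by CellTiter-Glo luminescence after 30 min at RT.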

Assay [18] concerns the target Androgen receptor (Homo sapiens) (UniProt P10275). The assay is described as follows: qHTS assay to identify small molecule agonists of the androgen receptor (AR) signaling pathway in the presence of an antagonist (AID 1259381; calls by dose curve; further: nearly all actives have a fitted effect of over 15% in size). The method, boiled down:
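Luminescent ONE-Glo read, 30min at room temperature, follows 16hr compound exposure (15 concentrations) of MDA-kb2 cells at 37C, 0% CO2, with nilutamide added at 3.0uM final.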

Assay [19] concerns the target Estrogen receptor beta (Homo sapiens) (UniProt Q92731). The assay is described as follows: qHTS assay to identify small molecule agonists of the estrogen receptor beta (ER-beta) signaling pathway (AID 1259377; active means well fitted activation curve with a large enough effect in the signal ratio in the repeat runs, not every such curve was filed as active; the % refers to the signal ratio; further: potency means the concentration at half of the fitted maximal effect). The method in brief:
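ER-beta-UAS-bla HEK293T cells in medium with 2% charcoal-stripped FBS were exposed to compounds for 16 h at 37C. Beta-lactamase reporter activity was read as fluorescence after 2 h with LiveBLAzer B/G FRET substrate at room temperature.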

The target is the same in assay [20]. The assay is described as follows: qHTS assay to identify small molecule antagonists of the estrogen receptor beta (ER-beta) signaling pathway (AID 1259378; active means well fitted inhibition curve with a large enough effect in the signal ratio in the repeat runs, not every such curve was filed as active; the % refers to the signal ratio). The method in brief: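 ER-beta-UAS-bla HEK293T (GripTite) cells in 2% charcoal-stripped FBS medium were preincubated 6 hr at 37C, dosed with compound, then stimulated with 1 nM E2 (final) for 16 hr; beta-lactamase reporter read by B/G FRET fluorescence after 2 hr substrate loading.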

The source of these data is PubChem BioAssay (Tox21).

“And” between values parts separate entries of the source, which are not always exact repeats. Equal values may be shown once. Results filed as inconclusive are left out. Some compounds were tested as several samples or in several runs, with calls that do not always agree. The source made the active and inactive calls. Unless noted, the call rests on the fitted dose curve; in most records, active means well fitted curve in the direction sought with a large enough effect in the repeat runs; inconclusive means weak or mixed curves; inactive means no such curve, though single readings can be large; an effect the other way counts as inactive or inconclusive.
On the % scale 0 is the no-effect control and ±100 the full control effect.

Sequence of Thyrotropin receptor (Homo sapiens) (P16473 whole entry, looked up): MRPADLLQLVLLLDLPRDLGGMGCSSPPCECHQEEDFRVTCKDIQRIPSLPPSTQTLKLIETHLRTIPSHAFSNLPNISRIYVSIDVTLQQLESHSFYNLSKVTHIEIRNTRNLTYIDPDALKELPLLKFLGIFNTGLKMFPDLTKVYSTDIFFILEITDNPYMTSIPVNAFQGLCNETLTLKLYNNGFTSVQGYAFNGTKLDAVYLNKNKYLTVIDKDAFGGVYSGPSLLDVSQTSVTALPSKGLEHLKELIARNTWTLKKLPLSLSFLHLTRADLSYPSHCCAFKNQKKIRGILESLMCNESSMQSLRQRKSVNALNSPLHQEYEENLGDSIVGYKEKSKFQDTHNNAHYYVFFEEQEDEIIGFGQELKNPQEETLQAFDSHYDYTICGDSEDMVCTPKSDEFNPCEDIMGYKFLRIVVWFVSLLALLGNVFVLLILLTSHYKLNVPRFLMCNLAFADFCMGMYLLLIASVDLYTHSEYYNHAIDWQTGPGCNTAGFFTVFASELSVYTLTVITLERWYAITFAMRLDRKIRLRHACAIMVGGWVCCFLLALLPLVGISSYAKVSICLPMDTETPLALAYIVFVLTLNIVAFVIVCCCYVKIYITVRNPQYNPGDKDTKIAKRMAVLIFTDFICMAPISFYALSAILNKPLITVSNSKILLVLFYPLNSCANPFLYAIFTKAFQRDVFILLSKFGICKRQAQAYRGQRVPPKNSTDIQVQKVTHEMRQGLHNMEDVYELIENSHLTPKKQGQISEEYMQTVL
Sequence of Estrogen receptor beta (Homo sapiens) (Q92731 whole entry, looked up): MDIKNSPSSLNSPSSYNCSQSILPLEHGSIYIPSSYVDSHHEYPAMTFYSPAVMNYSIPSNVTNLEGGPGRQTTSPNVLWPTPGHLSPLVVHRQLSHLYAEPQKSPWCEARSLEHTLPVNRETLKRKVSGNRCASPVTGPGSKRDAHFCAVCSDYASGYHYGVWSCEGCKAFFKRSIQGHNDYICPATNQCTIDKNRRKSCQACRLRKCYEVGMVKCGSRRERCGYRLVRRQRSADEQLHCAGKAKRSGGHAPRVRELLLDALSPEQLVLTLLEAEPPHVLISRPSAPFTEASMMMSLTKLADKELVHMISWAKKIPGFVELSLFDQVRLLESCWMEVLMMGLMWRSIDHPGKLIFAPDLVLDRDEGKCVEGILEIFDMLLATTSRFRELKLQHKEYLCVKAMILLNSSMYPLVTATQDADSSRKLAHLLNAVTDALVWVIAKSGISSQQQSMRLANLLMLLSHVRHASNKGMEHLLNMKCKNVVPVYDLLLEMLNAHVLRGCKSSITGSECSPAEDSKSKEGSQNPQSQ
Sequence of Androgen receptor (Homo sapiens) (P10275 whole entry, looked up): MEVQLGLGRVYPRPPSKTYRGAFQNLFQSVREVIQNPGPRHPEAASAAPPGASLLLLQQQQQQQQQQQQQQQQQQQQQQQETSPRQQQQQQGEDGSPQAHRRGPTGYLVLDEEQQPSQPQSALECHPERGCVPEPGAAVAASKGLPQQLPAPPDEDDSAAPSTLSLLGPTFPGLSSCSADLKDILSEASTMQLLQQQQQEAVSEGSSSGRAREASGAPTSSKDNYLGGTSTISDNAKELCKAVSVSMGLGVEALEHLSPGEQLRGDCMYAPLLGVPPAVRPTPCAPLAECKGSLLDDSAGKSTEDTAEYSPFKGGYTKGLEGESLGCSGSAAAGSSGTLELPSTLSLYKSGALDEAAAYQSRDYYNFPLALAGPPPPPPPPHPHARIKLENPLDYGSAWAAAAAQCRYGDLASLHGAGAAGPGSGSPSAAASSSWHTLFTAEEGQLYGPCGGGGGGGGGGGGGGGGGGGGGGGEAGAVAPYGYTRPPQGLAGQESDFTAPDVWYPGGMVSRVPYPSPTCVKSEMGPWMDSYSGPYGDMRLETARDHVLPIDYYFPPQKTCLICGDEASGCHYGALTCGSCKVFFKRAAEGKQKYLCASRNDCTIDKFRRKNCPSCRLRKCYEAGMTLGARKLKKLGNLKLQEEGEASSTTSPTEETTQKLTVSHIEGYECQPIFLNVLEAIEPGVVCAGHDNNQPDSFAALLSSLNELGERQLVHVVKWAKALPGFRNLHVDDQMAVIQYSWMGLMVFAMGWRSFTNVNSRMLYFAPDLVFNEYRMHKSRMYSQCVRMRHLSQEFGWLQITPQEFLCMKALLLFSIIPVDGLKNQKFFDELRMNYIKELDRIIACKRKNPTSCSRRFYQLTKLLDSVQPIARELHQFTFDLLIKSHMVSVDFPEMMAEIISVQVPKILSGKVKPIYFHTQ
Sequence of Thyrotropin-releasing hormone receptor (Homo sapiens) (P34981 whole entry, looked up): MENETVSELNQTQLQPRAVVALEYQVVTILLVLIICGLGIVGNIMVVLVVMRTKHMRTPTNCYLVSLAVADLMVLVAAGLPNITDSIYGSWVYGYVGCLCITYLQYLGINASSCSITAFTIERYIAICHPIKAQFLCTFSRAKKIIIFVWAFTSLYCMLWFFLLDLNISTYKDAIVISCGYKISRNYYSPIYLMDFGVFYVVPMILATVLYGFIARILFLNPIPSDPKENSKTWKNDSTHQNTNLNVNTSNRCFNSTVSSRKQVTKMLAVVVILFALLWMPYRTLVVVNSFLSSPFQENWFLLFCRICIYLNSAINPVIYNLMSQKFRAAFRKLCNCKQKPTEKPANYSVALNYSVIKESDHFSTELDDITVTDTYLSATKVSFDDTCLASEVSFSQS

Turning to `COC(=O)C1=C(C)NC(C)=C(C(=O)OCCN(C)Cc2ccccc2)C1c1cccc([N+](=O)[O-])c1` (stereo not given), the Potency entry in assay [1], in [6], in [8], in assay [10], in assay [12] and in [13] was “inactive” each time. For the same molecule, the Potency entry in assay [15] was “inactive”. In addition, the Potency in assay [2] was 68.2 µM (active); in assay [3], 60.8 µM (active); in [4] it was 68.2 µM (active) and 29.8 µM (active); in [5] it was 60.8 µM (active); in assay [9], 54.2 µM (active) and 18.8 µM (active); in [11], 30.5 µM (active). Moreover, the call in [7] and in [14] was inactive.
As for `CN1C(C(=O)Nc2ccccn2)=C(O)c2ccccc2S1(=O)=O`, the Potency entry in [1], in [2], in assay [3], in assay [4], in [5] and in assay [8] was “inactive” in each case. In addition, the Potency entry in assay [9], in assay [10], in assay [16], in [11], in assay [12] and in assay [13] was “inactive” throughout. In addition, the Potency result in assay [15] was “inactive”. For the same molecule, the molecule was called inactive in assay [7] and in assay [14].
As for `O=C(Nc1ccc([N+](=O)[O-])cc1Cl)c1cc(Cl)ccc1O`, the Potency entry in assay [1] and in assay [8] was “inactive” throughout. The Potency in assay [3] was 1.93 µM (active) and 1.46 µM (active); in assay [4] it was 8.63 µM (active) and 92 nM (active); in [5], 2.17 µM (active); in [9] it was 1.37 µM (active) and 1.3 µM (active); in [16] it was 30.6 µM (active); in [17], 30.6 µM (active). Further, the activity change, negative = cytotoxicity is -26.7% [at 19 µM] (inactive) in assay [5] and -2.12% [at 18.9 µM] (inactive) in assay [17]. Further, the result in assay [7] was inactive. In addition, the activation in [10] is 2.96% [at 19 µM] (inactive).
On to `CC1=CCC(C(C)(C)O)CC1` (stereo not given), for which the Potency entry in assay [1], in assay [3], in [4], in assay [8], in assay [9] and in assay [10] was “inactive” throughout. For the same molecule, the Potency entry in assay [16], in [17], in assay [11], in assay [12], in [13] and in [15] was “inactive” throughout. Also, the result in assay [18], in [7] and in [14] was inactive.
With `c1ccc2c(c1)c1cccc3ccc4cccc2c4c31`, the Potency entry in [2], in [20], in assay [3], in assay [4], in [5] and in assay [6] was “inactive” each time. Moreover, the Potency result in assay [8], in assay [9], in [10], in assay [16], in [17] and in [12] was “inactive” in each case. Moreover, the Potency result in [13] and in assay [15] was “inactive” throughout. Also, the Potency in assay [19] was 60.7 µM (active) and inactive. Moreover, the result in [18], in assay [7] and in assay [14] was inactive.
On to `COC(=O)CCC(=O)OC`, for which the Potency entry in assay [1], in assay [2], in [3], in [4], in assay [5] and in assay [8] was “inactive” each time. The Potency entry in assay [9], in [10], in assay [11], in assay [12], in assay [13] and in assay [15] was “inactive” in each case. Moreover, the call in assay [7] and in assay [14] was inactive.
Consider `COc1ccc(OC)c(C(O)CNC(=O)CN)c1` (stereo not given), for which the Potency result in assay [1], in assay [2], in assay [3], in [5], in assay [6] and in [8] was “inactive” throughout. Also, the Potency result in assay [9], in assay [10], in assay [16], in assay [17], in assay [11] and in assay [12] was “inactive” throughout. Besides, the Potency result in assay [13] was “inactive”. Moreover, the outcome in assay [7] and in [14] was inactive.
In the case of `Nc1ccccc1N`, the Potency was 788 nM (active) and 13.7 µM (active) in assay [1]; “inactive and 30.6 µM (active)” in assay [2]; “inactive and 27.3 µM (active)” in assay [6]; 49.7 µM (active) in [9]. Besides, the Potency result in assay [20], in assay [3], in assay [4], in assay [5], in assay [10] and in assay [17] was “inactive” throughout. The Potency result in assay [11], in assay [12], in assay [13] and in assay [15] was “inactive” in each case. The molecule was called inactive in [7] and in assay [14].
As to `CCC(C)CO` (stereo not given), the Potency entry in assay [1], in assay [2], in assay [3], in [4], in assay [5] and in [8] was “inactive” in each case. The Potency entry in assay [9], in assay [10], in [16], in assay [17], in assay [11] and in [12] was “inactive” in each case. The Potency result in assay [13] was “inactive”. In addition, the molecule was called inactive in [7] and in assay [14].
